In the library only some 8.7% were active in any assay of this set; here they are far more common.
Vaccinia mCherry = inhibitors of vaccinia virus infection (mCherry reporter signal) | actives 0.63% (n = 310,000) | Vaccinia virus mCherry reporter infection, fluorescence | Potency, µM (highest dose often 36.5 µM), without a hit: at the top dose activity change, negative = inhibition, actives largely listed as inhibitors; calls by dose curve; tested in A549 cells; note: nearly all actives have a fitted effect of over 35% in size
AMA1 RON2 block = inhibitors of Plasmodium falciparum AMA1-RON2 interaction. AlphaScreen AMA1-biotinylated RON2 peptide binding. Potency, µM (highest dose often 58.2 µM), inactives show at the highest dose activity change, negative = inhibition, hits mostly inhibitors. actives 0.2% (n = 360,000). AID 720542;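 note: 0% = vehicle wells and -100% = peptide control; nearly all actives have a fitted effect of over 45% in size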
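AMA1 (3D7) with his tag at 25 nM final met compounds first, then biotinylated RON2 peptide at 25 nM; detection used donor plus acceptor beads, 10 µg/mL apiece, read by AlphaScreen after 30 min at room temperature.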
Pf growth 48h = P. falciparum growth inhibition at 48 hours (one generation). actives 5.9% (n = 310,000). P. falciparum luciferase growth in erythrocytes, 48 h. Potency, µM (highest dose often 28.7 µM), for the others: at the highest dose activity change, negative = inhibition, actives largely listed as inhibitors
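Luciferase-expressing parasites in RBCs, 2% Hct / 0.1% parasitemia final; RPMI 1640 + 0.5% Albumax; 37 C, 5% CO2, one generation; luminescence read-out, lower signal = inhibition.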
Pf growth 96h = P. falciparum growth inhibition at 96 hours; P. falciparum luciferase reporter growth, 96 h; Potency, µM (top dose mostly 28.7 µM), for the others: at the top dose activity change, negative = inhibition, usual class: inhibitors; actives 6.9% (n = 320,000); AID 504834
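P. falciparum expressing integrated firefly luciferase grown in erythrocytes (2% hematocrit, 0.05% parasitemia final) with compounds for 96 hours at 37 C, 5% CO2. Growth inhibition read as loss of luminescence after adding luciferase detection reagent.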
Vaccinia Venus = inhibitors of vaccinia virus (Venus reporter); actives 0.46% (n = 330,000); AID 720580; Vaccinia virus Venus reporter expression, fluorescence; Potency, µM (highest dose often 36.5 µM), for inactives: at the top dose activity change, negative = inhibition, hits mostly inhibitors; calls by dose curve; tested in A549 cells; note: nearly all actives have a fitted effect of over 30% in size
* = called active by the depositor; i = inactive; u = inconclusive; x = no result given; [ ] = dose if it differs, or a comment. Unless noted, calls come from the whole dose curve; as a rule, active = well fitted curve in the direction sought with a large enough effect; inconclusive = small, poorly fitted or top-dose-only effect, or another doubt; inactive = no such curve, though single readings can be large; an effect the other way counts as inactive or inconclusive. Unless noted, % is set by controls: 0 for no effect and ±100 for the full control effect; potency is the fitted concentration of half-maximal effect.

SMILES	Vaccinia mCherry	AMA1 RON2 block	Pf growth 48h	Pf growth 96h	Vaccinia Venus
COc1ccccc1CNc1ccc(N2CCCCC2)cc1	-18%	u	u	u	-8%
Cc1ccc(CNC(=O)C2CCCN(Cc3nc(-c4cccc(C)c4)oc3C)C2)cc1 (stereo not given)	-9%	x	x	x	-27%
CCOC(=O)N1CCc2c(sc(NCc3ccc(N(C)C)cc3)c2C(=O)Nc2ccc(OC)cc2)C1	-4%	x	x	x	-9%
Cn1c(C(O)c2ccc3c(c2)OCO3)nc2ccccc21 (stereo not given)	x	0%	-2%	105%	-11%
COc1ccc(-n2cc(CNCCCn3ccnc3)c(-c3ccccc3Cl)n2)cc1	x	-8%	1.5µM*	20%	x
Cc1noc(C)c1C(=O)OCC(=O)c1c[nH]c2ccccc12	x	1%	9.3µM*	u	x
Cc1cccc(C(=O)O/N=C(\N)Cc2cccc3ccccc23)c1	x	2%	3.3µM*	u	x
O[C@@H]1[C@@H](O)C=C2CCN3Cc4cc5c(cc4[C@H]1C23)OCO5 (stereo not given in full)	u	5%	0.33µM*	0.29µM*	4µM*
COc1ccc(NC(=O)c2cnn(-c3ccc(C)cc3)c2-n2cccc2)cc1Cl	-10%	x	x	x	-16%
CCn1cc(/C=C/C(=O)Nc2ccn(Cc3c(F)c(F)cc(F)c3F)n2)cn1	-16%	-13%	u	13µM*	-23%
CC(=O)Nc1c(C)nn(-c2ccccc2)c1N1CCC(C(=O)Nc2ccccc2C(F)(F)F)CC1	-2%[7.34 µM]	x	x	x	-6%[7.34 µM]
O=C(C1CCCN(c2ncnc3c2nc2n3CCCCC2)C1)N1CCCCC1 (stereo not given)	-9%	1%	u	52%	6%
Cc1sc(NC(=O)c2ccco2)c(C(c2cccnc2)N2CCC(C)CC2)c1C (stereo not given)	x	8%	1.9µM*	x	x
CC(C)(C)CN1C(N)=NC[C@@H]1Cc1ccc(O)cc1	u	-15%	u	u	-8%
CCO[C@@H]1OC(C(=O)NCc2ccccc2)=C[C@H](C2CCCCC2)[C@H]1CCCO	-24%	0%	u	9.3µM*	-30%
CCCOc1ccc(C(=O)NNC(=S)NC(=O)c2ccccc2)cc1	u	81%	10µM*	3.3µM*	u
C=CCC(CC=C)(CNC(=O)C(=O)Nc1cc(C)ccc1OC)c1ccc(OC)c(OC)c1	-9%	x	x	x	-14%
COc1cccc(/C=N/NC(=O)c2c(C)nc3ccc(Cl)cn23)c1O	3.2µM*	-12%	9.3µM*	2%	u
Cc1onc(-c2ccccc2Cl)c1C(=O)N1CCc2ccccc2C1	-23%	-1%	u	u	-12%
Cc1cccc(N2CCN(CCNC(=O)Nc3ccc(Cl)cc3)CC2)c1C	-10%[7.34 µM]	x	x	x	-10%[7.34 µM]
CCC(=O)N1CCc2cc(Br)cc(S(=O)(=O)N3CCCC(C(=O)O)C3)c21 (stereo not given)	x	-4%	-11%	26%	x
O=C1C(c2ccccc2)=[N+]([O-])c2ccccc21	-24%	13µM*	0.66µM*	0.37µM*	-21%
CCOc1ccc(/C=C/c2c([N+](=O)[O-])c(=O)n(C)c(=O)n2C)cc1	-10%	-8%	u	1%	-12%
COc1ccc(-n2c(SCc3ccc(C#N)cc3)nnc2-c2ccccn2)cc1	-12%	3%	u	u	-6%
C=CCOC(=O)C1=C(C)NC(SCC(=O)N(CC)CC)=C(C#N)C1c1ccco1 (stereo not given)	-19%	7%	13µM*	x	u
SMILES	Vaccinia mCherry	AMA1 RON2 block	Pf growth 48h	Pf growth 96h	Vaccinia Venus
Cc1cc(C)cc(N(CC(=O)NC(C)(C)C)C(=O)CCC(=O)Nc2ccccn2)c1	x	3%	-9%	10µM*	x
COc1ccc(Cl)c(N2CCN(CCCNC(=O)Nc3ccc(C)cc3)CC2)c1	x	-2%	13µM*	x	-33%
Cc1ccc(C(=O)N2CCN(c3ccccc3O)CC2)cc1S(=O)(=O)N1CCCCC1	-14%	-15%	13µM*	-103%	u
CC1=C(C(=O)Nc2ccc(Cl)cc2)C(C(C)C)n2nc(SCc3cccc(C)c3)nc2N1 (stereo not given)	-9%	x	x	x	-5%
CCOC(=O)c1ccccc1NC(=O)CSc1ncc(CO)n1Cc1ccc(C)cc1	-6%	x	x	x	6%
CC(C)(C)OC(=O)N1CCC(c2c(C(=O)NCC3CCN(C4CCCC4)C3)cnn2-c2cccc(Cl)c2)CC1 (stereo not given)	-18%	-4%	u	-5%	-28%
COc1ccc(-c2nc3cc(F)ccc3cc2CN(C(=O)c2ccc3c(c2)OCO3)C2CC2)cc1	0%	x	x	x	-5%
OC1C=C2CCN3Cc4cc5c(cc4C(C1O)C23)OCO5 (stereo not given)	u	x	x	x	7.1µM*
COc1cc(CCCN2C(N)=NC[C@H]2Cc2ccc(O)cc2)cc(OC)c1OC	-14%	4%	8.3µM*	2.3µM*	2%
COc1ccc(C(=O)CN2CCN(CCN3C(=O)c4cccc5cccc(c45)C3=O)CC2)cc1	-7%	-4%	x	x	11%
